Paper PMC4336329 (PLoS ONE, 2015)
About 14,000 (4.5%) of roughly 310,000 compounds showed an effect of 50% or more. Effects have a minus sign here. The sample holds strong results, similar compounds and a random draw of the others, so the mix is not that of the screen.

What follows are compounds tested against human ether-à-go-go-related gene (hERG) potassium channel (human, UniProt Q12809) (assay: primary screen, population patch clamp on CHO cells stably expressing hERG; higher = less effect of the substance).
human ether-à-go-go-related gene (hERG) potassium channel, sequence (Q12809 whole entry, looked up): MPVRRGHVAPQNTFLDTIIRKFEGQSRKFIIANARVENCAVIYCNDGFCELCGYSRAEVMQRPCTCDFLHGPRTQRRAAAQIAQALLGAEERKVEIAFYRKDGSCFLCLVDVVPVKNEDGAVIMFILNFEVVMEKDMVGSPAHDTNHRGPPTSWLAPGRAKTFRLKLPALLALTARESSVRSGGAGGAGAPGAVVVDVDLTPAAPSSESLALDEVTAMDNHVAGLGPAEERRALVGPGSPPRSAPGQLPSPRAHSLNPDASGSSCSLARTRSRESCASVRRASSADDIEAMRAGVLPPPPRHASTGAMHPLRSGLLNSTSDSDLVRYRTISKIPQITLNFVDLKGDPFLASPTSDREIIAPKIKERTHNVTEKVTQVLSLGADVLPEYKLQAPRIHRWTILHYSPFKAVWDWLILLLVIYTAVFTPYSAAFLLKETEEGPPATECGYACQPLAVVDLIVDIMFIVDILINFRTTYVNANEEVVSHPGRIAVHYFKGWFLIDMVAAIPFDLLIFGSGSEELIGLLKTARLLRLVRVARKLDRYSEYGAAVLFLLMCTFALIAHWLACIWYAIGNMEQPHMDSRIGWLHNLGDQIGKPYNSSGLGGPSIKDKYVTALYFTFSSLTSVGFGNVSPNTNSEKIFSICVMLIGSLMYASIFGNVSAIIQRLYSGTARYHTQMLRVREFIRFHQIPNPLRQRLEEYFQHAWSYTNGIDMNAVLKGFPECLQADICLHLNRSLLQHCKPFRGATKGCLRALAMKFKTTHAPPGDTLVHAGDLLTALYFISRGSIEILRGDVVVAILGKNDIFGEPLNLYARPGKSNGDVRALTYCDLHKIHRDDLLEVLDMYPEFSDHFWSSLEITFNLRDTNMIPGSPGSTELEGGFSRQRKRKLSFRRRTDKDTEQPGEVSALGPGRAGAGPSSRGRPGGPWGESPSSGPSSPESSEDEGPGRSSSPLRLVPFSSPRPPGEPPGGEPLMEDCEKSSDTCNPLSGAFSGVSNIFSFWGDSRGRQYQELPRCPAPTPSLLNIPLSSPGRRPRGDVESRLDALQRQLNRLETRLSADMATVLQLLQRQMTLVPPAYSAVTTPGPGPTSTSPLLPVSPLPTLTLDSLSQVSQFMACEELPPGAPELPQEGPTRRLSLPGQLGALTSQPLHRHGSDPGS
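Note: peak tail current of the secondary pulse compared with the same well before compound.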

For `Cc1onc(C(=O)NCc2cccs2)c1[N+](=O)[O-]`, which “hERG current change (%, negative = inhibition) at 10uM” value is on record?
Its value is 9.7%.

`Cc1noc(/C=C/N(C)C)c1S(=O)(=O)N1CCc2ccccc21` was tested. Which “hERG current change (%, negative = inhibition) at 10uM” value did it give?
The value was -18.6%.

`O=C1COc2ccc(-c3n[nH]c(=O)c4ccccc34)cc2N1` was tested. Which “hERG current change (%, negative = inhibition) at 10uM” value did it give?
The value was -2.91%.

Which “hERG current change (%, negative = inhibition) at 10uM” value does the source give for `Cc1ccc(NC(=O)CCN2CCN(C/C=C/c3ccccc3)CC2)cc1C.Cl` here?
Its value is -71.8%.

How did the “hERG current change (%, negative = inhibition) at 10uM” value turn out when `CCCCCCOC(=O)c1ccc(NC(=O)c2cc(OC)c(OC)c(OC)c2Br)cc1` was run?
Its value is 5.84%.

`CCCC(c1nnnn1CC1CCCO1)N1CCN(c2ccccc2)CC1.Cl` (stereo not shown) was tested. Which “hERG current change (%, negative = inhibition) at 10uM” value did it give?
The value was -4.74%.

Which “hERG current change (%, negative = inhibition) at 10uM” value does the source give for `Cc1ccc(C(=O)NCc2ccccn2)cc1S(=O)(=O)N1CCOCC1` here?
Its value is 8.99%.

How did the “hERG current change (%, negative = inhibition) at 10uM” value turn out when `CCOc1cccc(=O)c2c(C)n(Cc3ccccc3)c(C)c12` was run?
The value was 11.8%.

With `Cc1ccc(C(=O)N2CCN=C2SCc2ccc([N+](=O)[O-])cc2)cc1C` as the compound, how does the “hERG current change (%, negative = inhibition) at 10uM” value read?
The value was 2.84%.

With `CCOc1cc2c(cc1OCC)-n1cccc1C(c1cccc([N+](=O)[O-])c1)NC2.Cl` (stereo not shown) as the compound, how does the “hERG current change (%, negative = inhibition) at 10uM” value read?
The value was -59.9%.

`O=C1CCC([N+](=O)[O-])C(C2CC=CCC2)N1` (stereo not shown) was tested. Which “hERG current change (%, negative = inhibition) at 10uM” value did it give?
The value was 4.76%.

Which “hERG current change (%, negative = inhibition) at 10uM” value does the source give for `COc1ccc(OCC(O)CN2CCN(c3ccc(OC)cc3)CC2)cc1.Cl` (stereo not shown) here?
The value was -37.7%.

Which “hERG current change (%, negative = inhibition) at 10uM” value does the source give for `Cn1nc(C(=O)Nc2nc3ccccc3[nH]2)c2ccccc2c1=O` here?
The value was -47.1%.

With `CCOC(=O)c1sc2nc(CSc3ccccc3)nc(N3CCCN(C)CC3)c2c1C.O=C(O)C(=O)O` as the compound, how does the “hERG current change (%, negative = inhibition) at 10uM” value read?
Its value is -70%.

Which “hERG current change (%, negative = inhibition) at 10uM” value does the source give for `CC(N)Cc1cn(Cc2ccccc2)c2ccccc12.Cl` (stereo not shown) here?
The value was -7.76%.

How did the “hERG current change (%, negative = inhibition) at 10uM” value turn out when `CCN(CC)CCn1nc2c3c(cccc3c1=O)-c1ccccc1-2` was run?
The value was -70.2%.

`COc1ccccc1CCCNC(=O)C1CCC(=O)N(Cc2ccccc2F)C1` (stereo not shown) was tested. Which “hERG current change (%, negative = inhibition) at 10uM” value did it give?
Its value is -1.76%.

With `c1ccc(CCCN2CCN(c3ccccc3)CC2)cc1` as the compound, how does the “hERG current change (%, negative = inhibition) at 10uM” value read?
Its value is -61.3%.

With `Nc1nc(CSC(=S)N2CCN(c3ccccc3)CC2)nc(Nc2ccccc2)n1` as the compound, how does the “hERG current change (%, negative = inhibition) at 10uM” value read?
Its value is 0.151%.

How did the “hERG current change (%, negative = inhibition) at 10uM” value turn out when `Cc1cccc(C(=O)N[C@H](C(=O)Nc2nc3ccccc3[nH]2)C(C)C)c1` was run?
Its value is 3.32%.

With `Cc1nn(-c2ccc(F)cc2)c(Cl)c1/C=C/C(=O)OCC(=O)Nc1ccc(F)cc1F` as the compound, how does the “hERG current change (%, negative = inhibition) at 10uM” value read?
The value was 15.5%.

Which “hERG current change (%, negative = inhibition) at 10uM” value does the source give for `CC(=O)Nc1ccc(Br)cc1C(=O)C(=O)O` here?
Its value is -2.93%.

`C/C=C/c1ccc(OCCCNC)c(OC)c1.O=C(O)C(=O)O` was tested. Which “hERG current change (%, negative = inhibition) at 10uM” value did it give?
Its value is -44.6%.

Which “hERG current change (%, negative = inhibition) at 10uM” value does the source give for `CC1CCN(CC(O)COc2ccc(F)cc2)CC1` (stereo not shown) here?
Its value is -37.7%.

With `Cc1nc(NCc2ccc3c(c2)OCO3)c2nnn(Cc3ccccc3)c2n1` as the compound, how does the “hERG current change (%, negative = inhibition) at 10uM” value read?
The value was -13.9%.

How did the “hERG current change (%, negative = inhibition) at 10uM” value turn out when `CCCCc1ccc(NC(=S)N2CCN(C(=O)c3ccco3)CC2)cc1` was run?
Its value is -75.3%.

Which “hERG current change (%, negative = inhibition) at 10uM” value does the source give for `COc1ccc2c(c1OC)C(=O)N(C(C)C(=O)O)C2=O` (stereo not shown) here?
The value was 10.1%.

Which “hERG current change (%, negative = inhibition) at 10uM” value does the source give for `CCOC(=O)C1CCCN(Cc2nc(N)nc(Nc3ccc(OC)cc3)n2)C1` (stereo not shown) here?
The value was -75.6%.

Which “hERG current change (%, negative = inhibition) at 10uM” value does the source give for `O=c1cc(CSc2nnc(-c3cccnc3)n2-c2ccccc2F)nc2sccn12` here?
The value was -4.15%.

Which “hERG current change (%, negative = inhibition) at 10uM” value does the source give for `CCOc1ccc2c(c1)-c1c(ssc1=S)C(C)(C)N2C` here?
The value was -3.7%.

With `O=c1[nH]nc(-c2ccc(F)cc2)cc1Cc1ccccc1` as the compound, how does the “hERG current change (%, negative = inhibition) at 10uM” value read?
The value was 3.89%.

How did the “hERG current change (%, negative = inhibition) at 10uM” value turn out when `O=C(NC(Cc1ccccc1)c1ccc2c(c1)OCCCO2)c1ccc(F)cc1` (stereo not shown) was run?
Its value is 8.05%.

For `CCCCOCCCNC(=O)c1c(-c2ccccc2)noc1C`, which “hERG current change (%, negative = inhibition) at 10uM” value is on record?
Its value is 3.4%.

Which “hERG current change (%, negative = inhibition) at 10uM” value does the source give for `O=C(c1cccs1)c1coc2ccc(O)c(CN3CCOCC3)c12` here?
The value was -69.1%.

Which “hERG current change (%, negative = inhibition) at 10uM” value does the source give for `Cc1sc2ncnc(NCC(c3ccccc3)N(C)C)c2c1C` (stereo not shown) here?
Its value is -40.1%.

How did the “hERG current change (%, negative = inhibition) at 10uM” value turn out when `COc1ccccc1NC(=O)N(Cc1cc2cc(OC)c(OC)cc2[nH]c1=O)CC1CCCO1` (stereo not shown) was run?
Its value is -9.13%.

`COC(=O)c1ccccc1NC(=O)CN1CCC(NC(=O)c2ccccc2C)CC1` was tested. Which “hERG current change (%, negative = inhibition) at 10uM” value did it give?
The value was -39.9%.

How did the “hERG current change (%, negative = inhibition) at 10uM” value turn out when `Cc1cccc(C)c1NC(=O)CSc1ccc([N+](=O)[O-])cn1` was run?
The value was -12.3%.

Which “hERG current change (%, negative = inhibition) at 10uM” value does the source give for `Cc1ccc(Cl)cc1N1CCN(C(=O)C2CCN(S(=O)(=O)c3cccnc3)CC2)CC1` here?
The value was -46%.

Which “hERG current change (%, negative = inhibition) at 10uM” value does the source give for `CCOc1ccc2nc(SCC(=O)c3ccc(O)cc3O)sc2c1` here?
Its value is 14.5%.

Which “hERG current change (%, negative = inhibition) at 10uM” value does the source give for `CC(=O)Nc1ccc(NC(=O)C2CCN(c3c(Cc4ccccc4)c(C)nc4ncnn34)CC2)cc1` here?
Its value is 2.74%.

With `Cn1nnnc1SCC(=O)N1c2ccccc2Sc2ccc(Cl)cc21` as the compound, how does the “hERG current change (%, negative = inhibition) at 10uM” value read?
The value was -16.4%.

Which “hERG current change (%, negative = inhibition) at 10uM” value does the source give for `O=[N+]([O-])c1ccc(/C=N/NC2=NS(=O)(=O)c3ccccc32)cc1` here?
The value was -7.49%.

With `Cc1c(NC(=O)c2cc3c(=O)n4ccccc4nc3s2)c(=O)n(-c2ccccc2)n1C` as the compound, how does the “hERG current change (%, negative = inhibition) at 10uM” value read?
Its value is 8.11%.

For `COc1ccc(C(=O)c2coc3ccc(O)c(CN(C)C)c23)cc1`, which “hERG current change (%, negative = inhibition) at 10uM” value is on record?
Its value is -57.9%.

`CCS(=O)(=O)NCc1nnc2n1-c1ccc(Cl)cc1C(c1ccccc1)=NC2` was tested. Which “hERG current change (%, negative = inhibition) at 10uM” value did it give?
The value was 12.6%.

`O=C(NCc1cccc(F)c1)C1CCN(S(=O)(=O)Cc2ccccc2)CC1` was tested. Which “hERG current change (%, negative = inhibition) at 10uM” value did it give?
Its value is 7.89%.

`O=c1[nH]c(=S)n(-c2ccccc2)c(O)c1/C=N/N1CCOCC1` was tested. Which “hERG current change (%, negative = inhibition) at 10uM” value did it give?
Its value is -2.11%.

With `CCOc1ccccc1N1CCN(Cc2cn[nH]c2-c2ccc(F)cc2)CC1` as the compound, how does the “hERG current change (%, negative = inhibition) at 10uM” value read?
Its value is -72.3%.

With `Cn1c(SCC(=O)c2cc(Cl)c(Cl)s2)nnc1-c1ccco1` as the compound, how does the “hERG current change (%, negative = inhibition) at 10uM” value read?
Its value is -60.5%.

`COc1ccc(CNC(=O)c2cc(-c3cccs3)on2)cc1` was tested. Which “hERG current change (%, negative = inhibition) at 10uM” value did it give?
Its value is -2.38%.

For `N#CCc1nc(CSc2nc3ccccc3s2)cs1`, which “hERG current change (%, negative = inhibition) at 10uM” value is on record?
The value was -2.16%.

With `CCCCCCCCOc1ccc(C(=O)O)cc1` as the compound, how does the “hERG current change (%, negative = inhibition) at 10uM” value read?
The value was 13.3%.

`Cc1nc2cc(NC(=O)Nc3cccc4ccccc34)ccc2n1C` was tested. Which “hERG current change (%, negative = inhibition) at 10uM” value did it give?
Its value is 2.53%.

`O=C(NCc1ccncc1)C1CCN(S(=O)(=O)c2cc(Cl)ccc2Cl)CC1` was tested. Which “hERG current change (%, negative = inhibition) at 10uM” value did it give?
The value was -18.9%.

`CN(c1ccccc1)S(=O)(=O)c1cccc(NC(=O)CN2CCCc3ccccc32)c1` was tested. Which “hERG current change (%, negative = inhibition) at 10uM” value did it give?
Its value is -2.81%.

For `O=C(NCc1cccnc1)C1CCCN(S(=O)(=O)c2ccc(Cl)cc2)C1` (stereo not shown), which “hERG current change (%, negative = inhibition) at 10uM” value is on record?
Its value is -26.9%.

How did the “hERG current change (%, negative = inhibition) at 10uM” value turn out when `O=C(CCCCCn1c(SCc2ccncc2)nc2ccccc2c1=O)NCc1ccco1` was run?
Its value is -86%.
